For experiment [1], the system named is CRL-7250. The experiment in a line: Cytotoxic Profiling of Annotated Libraries Using Quantitative High-Throughput Screening (AID 1296008). Further: nearly all actives have a fitted effect of over 60% in size. Further: potency means the concentration at half of the fitted maximal effect. On max response: on the % scale 0 is the no-effect control and ±100 the full control effect. The conditions noted are these: Five cell lines viability, CellTiter-Glo ATP luminescence, 48-72 h; max response: stronger effect = lower value. The method in brief:
(§1)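 Compounds were pin-transferred onto cells and incubated 48 or 72 hr at 37 degree Celsius, 95% humidity. CellTiter-Glo was added, plates sat 10 min at room temperature, then ATP-coupled luminescence was imaged as the viability read-out.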
Background: In ATP-based viability assays light output follows the ATP content of the culture.

The test system of experiment [2] is HEK293. The description is as above. The conditions noted are these: Five cell lines viability, CellTiter-Glo ATP luminescence, 48-72 h; max response: stronger effect = lower value. The method in brief:
as §1

For experiment [3], the system named is HaCat. The description is as above. The conditions noted are these: Five cell lines viability, CellTiter-Glo ATP luminescence, 48-72 h; max response: stronger effect = lower value. The method in brief: as §1
The subject of experiment [4] is KB-3-1. The experiment is described as above. The conditions noted are these: Five cell lines viability, CellTiter-Glo ATP luminescence, 48-72 h; max response: stronger effect = lower value. The procedure, abridged: as §1
Experiment [5] has as its system NIH3T3. The experiment is described as above. The conditions noted are these: Five cell lines viability, CellTiter-Glo ATP luminescence, 48-72 h; max response: stronger effect = lower value. The method in brief: as §1
Experiment [6] concerns C33A. The experiment can be described thus: Primary qHTS to identify gynecologic anti-cancer compounds using libraries of approved drugs and bioactive compounds (AID 1345084). Further: on the % scale 0 is the no-effect control and ±100 the full control effect; nearly all actives have a fitted effect of over 55% in size. The conditions noted are these: Gynecologic cancer cell panel viability, ATPlite luminescence, 48 h; series mostly up to 57.5 µM. The method in brief:
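ATP-based viability (ATPlite), 1,000 cells/well, 16 h pre-incubation, 48 h compound at 37 C, 5% CO2, 15 min RT before read.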
A general note: In qHTS, concentration-response curves come from the screen itself.

Experiment [7] relates to HACAT. The experiment can be described thus: qHTS assay to identify novel small-molecules to repurpose for Merkel cell carcinoma treatment (AID 1296009). Further: nearly all actives have a fitted effect of over 60% in size. The conditions noted are these: MCC and control cell lines, CellTiter-Glo viability, 72 h; at 44.8 µM (top of the series) unless noted. The method in brief: (§2)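 Viability readout: ATP luminescence (CellTiter-Glo) after 72 hr drug exposure at 37 degree celsius. Dose-response format was 8 points for NPC and 11 points for MIPE; data normalized to in-plate controls.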

Experiment [8] concerns HEK293T. The description is as above. The conditions noted are these: MCC and control cell lines, CellTiter-Glo viability, 72 h; series mostly up to 44.8 µM. The procedure, abridged: as §2
Experiment [9] relates to NIH3T3. The description is as above. The conditions noted are these: MCC and control cell lines, CellTiter-Glo viability, 72 h; at 44.8 µM (top of the series) unless noted. The procedure, abridged:
as §2

For 15 compounds, max response, outcome and Potency results are on record in PubChem BioAssay (NCATS).

Where “and” joins values, the source holds several entries; their conditions need not be identical. Identical values can stand only once. Results filed as inconclusive are left out. More than one record can exist for a structure, and the calls need not agree. Values without a mark were called inactive. Calls of active or inactive are those of the source. The call rests on the fitted dose curve; in most records, active means well fitted curve in the direction sought with a large enough effect; inconclusive means small, poorly fitted or top-dose-only effect, or another doubt; inactive means no such curve, though single readings can be large; an effect the other way counts as inactive or inconclusive.

Take `CC1=C2C(=O)O[C@@H](c3ccoc3)[C@]2(C)CCC1`: the max response in experiment [1] was -4.96%; in experiment [2], -8.51% and 3.13%; in [3], 0.193%; in experiment [4] it was 4.53%; in experiment [5], 0.635% and 0.0895%. Also, the outcome in experiment [1] and in experiment [4] was inactive. In experiment [6], the Potency result is “inactive”.

As to `COc1ccc2c(c1O)OC[C@H]1c3ccc(O)cc3O[C@@H]21`, the max response in experiment [1] is 2.17%. For the same compound, the compound was called inactive in experiment [2], in experiment [3], in experiment [4], in [5], in experiment [7] and in [9]. Further, the Potency entry in experiment [8] and in experiment [6] was “inactive” in each case.

`CN(NC(=O)CC(=O)NN(C)C(=S)c1ccccc1)C(=S)c1ccccc1`: the Potency in experiment [1] is 66 nM (active); in experiment [2], 11.6 nM (active) and 13.2 nM (active); in experiment [4], 0.0366 µM (active); in [5], 51.7 nM (active) and 26.3 nM (active). Also, the compound was called inactive in experiment [3] and in experiment [7].

For the compound `CNC(=O)c1ccc(Nc2ncc(C(F)(F)F)c(NCc3nccnc3N(C)S(C)(=O)=O)n2)cc1`, the Potency is 4170 nM (active) in experiment [1]; 5.17 µM (active) in experiment [2]; 7.31 µM (active) and 2.95 µM (active) in experiment [3]; 11.6 µM (active) in [4]; 14.6 µM (active) and 3.71 µM (active) in experiment [5].

`CN(C)C/C=C/C(=O)Nc1ccc(C(=O)Nc2cccc(Nc3ncc(Cl)c(-c4c[nH]c5ccccc45)n3)c2)cc1`: the Potency was 164 nM (active) and 263 nM (active) in experiment [1]; 0.186 µM (active) in experiment [2]; 1.84 µM (active) and 1.05 µM (active) in experiment [3]; 0.184 µM (active) in experiment [4]; 1.16 µM (active) and 2.09 µM (active) in experiment [5].

In the case of `COc1cc(N2CCC(N(C)C)CC2)ccc1Nc1ncc(Cl)c(Nc2ccccc2P(C)(C)=O)n1`, the Potency is 2.91 µM (active) and 1.48 µM (active) in experiment [1]; 5.17 µM (active) and 1.86 µM (active) in experiment [2]; 1.84 µM (active) and 2.34 µM (active) in experiment [3]; 4.11 µM (active) in experiment [4]; 2.06 µM (active) in experiment [5].

Consider `C#Cc1cnc2[nH]c(=O)n(C(CC)CC)c2n1`, for which the outcome in experiment [1], in experiment [2], in experiment [3], in experiment [5], in [7] and in experiment [9] was inactive. In experiment [4], the max response is 8.63%. For the same compound, the Potency entry in experiment [8] and in [6] was “inactive” each time.

`NS(=O)(=O)NCCNc1nonc1C(=Nc1ccc(F)c(Br)c1)NO`: the max response in [1] is 3.38% and -8.95%; in experiment [2], -61.6%; in experiment [3], -46.4%; in experiment [4], 4.58% and 8.99%; in experiment [5], -8.59% and -38.3%. Besides, the outcome in experiment [2], in experiment [3], in experiment [5], in [7] and in [9] was inactive. Moreover, the Potency result in experiment [8] and in experiment [6] was “inactive” in each case.

As for `CN(C)c1cccc(-c2c3c(=O)n(-c4ccccc4Cl)[nH]c3cc(=O)n2C)c1`, the values for the max response in experiment [1], in [4] and in [5] were 3.76%, 5.47% and -12.2%, respectively. Moreover, the Potency was 5.88 µM (active) in [2] and 14.8 µM (active) in experiment [3]. In addition, the outcome in [2], in experiment [3], in [5], in experiment [7] and in experiment [9] was inactive. Further, the Potency result in experiment [8] and in experiment [6] was “inactive” each time.

Turning to `COc1c(C)c(C(=O)c2ccc(N)c(C(=O)O)c2)n2ccccc12`, the max response is -6.91% in [1]; -16.3% in experiment [2]; -0.372% in [3]; 4.57% and 7.45% in [4]. In addition, the compound was classed as inactive in experiment [3] and in [7]. The Potency result in experiment [6] is “inactive”.

On to `Cc1onc(-c2ccccc2)c1C(=O)N[C@@H]1C(=O)N2[C@@H]1SC(C)(C)[C@@H]2C(=O)O`, for which the max response was 4.38% in experiment [1]; 3.77% and -1.97% in experiment [2]; -3.02% and -31.5% in experiment [3]. The compound was called inactive in experiment [1], in [4], in [5] and in experiment [9]. Also, the Potency result in experiment [6] is “inactive”.

Turning to `Cc1cc(Nc2ncc(Cl)c(Nc3ccccc3S(=O)(=O)C(C)C)n2)c(OC(C)C)cc1C1CCNCC1`, the max response in [1] was -10.6%. Moreover, the Potency in [2] is 8.2 µM (active) and 4.17 µM (active); in experiment [4], 18.4 µM (active); in experiment [5], 23.4 µM (active). In addition, the result in [3], in experiment [5], in experiment [7] and in experiment [9] was inactive. Besides, in [6], the Potency result is “inactive”.

As to `C[C@]12C=CC(=O)C=C1CC[C@@H]1[C@@H]2[C@@H](O)C[C@@]2(C)[C@H]1CC[C@]2(O)C(=O)COC(=O)CCC(=O)O`, the max response in experiment [1] is 2.71%; in experiment [2] it was -0.357%; in [4], 2.8%. Besides, the compound was classed as inactive in experiment [3], in [4], in experiment [5] and in experiment [7]. The Potency result in [6] was “inactive”.

Turning to `O=C(O)C[C@H](O)C[C@H](O)/C=C/c1c(C2CC2)nc2ccccc2c1-c1ccc(F)cc1`, the Potency in experiment [1] is 731 nM (active); in experiment [2], 5.8 µM (active); in [3] it was 7.31 µM (active); in [4], 4.61 µM (active); in experiment [5] it was 14.6 µM (active).

For `CCC(=O)NS(=O)(=O)c1ccc(-c2c(-c3ccccc3)noc2C)cc1`, the compound was classed as inactive in experiment [1], in experiment [2], in experiment [4], in [5] and in experiment [9]. The max response in experiment [3] is -10.3%; in experiment [4], -21.2%. In addition, the Potency entry in experiment [8] and in experiment [6] was “inactive” throughout.
